Screens: PubChem, National Center for Advancing Translational Sciences (NCATS)
gsp antag: antagonizes gsp, the McCune-Albright syndrome mutation | gsp-mutant cells, cAMP HTRF, 30 min | 340,000 tested, 0.4% active | AID 624288 | Potency, µM (doses to about 76.9 µM), for inactives: at the highest dose activity change, negative = inhibition, most hits filed as inhibitors; calls by dose curve; cell line not stated here;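 also: intracellular cAMP measured with PDE inhibitor Ro 20-1724 present during compound exposure; potency is read from the fitted curve at half-maximal effect; % is scaled to controls: 0 for no effect and ±100 for the full control effect; nearly all actives have a fitted effect of over 65% in size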
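HTRF cAMP read-out (cAMP-d2 plus anti-cAMP antibody-K in lysis buffer, 30 min RT). Before lysis, cells are exposed to compounds with […] for 30 min at 37C in DPBS containing Ca/Mg, BSA and Tween 20.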
RXFP1 antag: antagonists of human relaxin receptor RXFP1; Q9HBX9; HEK293-RXFP1, relaxin-stimulated cAMP HTRF, 30 min; stronger effect = lower value; activity change, negative = inhibition, % at 57.5 µM; 350,000 tested, 0.59% active;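 active = activity change of -60% or lower, but not beyond a set lower limit; inconclusive = change between -60% and -40%, or beyond the set limit; inactive = change above -40%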; also: % is scaled to controls: 0 for no effect and ±100 for the full control effect
Target sequence (Q9HBX9 whole entry, looked up): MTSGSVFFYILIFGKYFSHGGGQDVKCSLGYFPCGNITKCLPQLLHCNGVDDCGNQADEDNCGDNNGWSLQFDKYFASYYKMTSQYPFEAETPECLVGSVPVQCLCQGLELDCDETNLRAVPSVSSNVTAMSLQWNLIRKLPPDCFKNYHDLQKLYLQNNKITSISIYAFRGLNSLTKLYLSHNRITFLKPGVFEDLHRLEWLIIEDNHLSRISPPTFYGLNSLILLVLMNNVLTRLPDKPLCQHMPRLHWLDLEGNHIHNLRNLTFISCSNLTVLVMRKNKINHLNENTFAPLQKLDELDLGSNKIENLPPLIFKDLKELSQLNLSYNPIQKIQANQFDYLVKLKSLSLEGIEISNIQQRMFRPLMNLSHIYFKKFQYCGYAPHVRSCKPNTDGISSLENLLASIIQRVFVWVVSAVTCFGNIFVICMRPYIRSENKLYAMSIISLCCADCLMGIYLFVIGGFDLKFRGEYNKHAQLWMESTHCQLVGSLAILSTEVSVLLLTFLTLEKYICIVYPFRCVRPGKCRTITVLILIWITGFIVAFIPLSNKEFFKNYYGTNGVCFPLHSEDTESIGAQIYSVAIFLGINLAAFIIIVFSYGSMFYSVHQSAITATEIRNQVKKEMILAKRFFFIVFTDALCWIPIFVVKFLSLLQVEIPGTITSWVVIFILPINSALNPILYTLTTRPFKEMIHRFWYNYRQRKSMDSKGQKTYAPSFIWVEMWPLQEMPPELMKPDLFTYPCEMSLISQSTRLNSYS
Akt phos inh: blocks phosphorylation of Akt. Neuro2A IGF-stimulated pAkt S473 HTRF, 20 min; stronger effect = lower value. activity change, % for hits at 50 µM. 360,000 tested, 0.32% active. AID 651550; in the data active = activity change below about -80%; inconclusive = mostly about -51% to -80%; also: % is scaled to controls: 0 for no effect and ±100 for the full control effect
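Neuro2A cells (4,500/well, DMEM with 0.5% FBS) were treated with compound at a single 50 µM final concentration, stimulated with 6 nM IGF for 20 min at 37 °C, and lysed. Phospho-Akt Ser473 was read by HTRF as 665/615 ratio ×10^4.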
gsp ag: agonists of gsp mutant (McCune-Albright syndrome); gsp mutant cells, cAMP HTRF, 30 min; Potency, µM (doses to about 76.9 µM), inactives show at the top dose activation (cAMP increase), usual class: activators; 340,000 tested, 0.13% active; active = well fitted activation curve with a large enough effect; inconclusive = small, poorly fitted or top-dose-only effect, or another doubt; inactive = no such curve, though single readings can be large or run the other way; cell line not stated here;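 also: phosphodiesterase inhibitor Ro 20-1724 added with compounds to block cAMP breakdown; potency is read from the fitted curve at half-maximal effect; nearly all actives have a fitted effect of over 60% in size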
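Cells in DMEM/10% FBS with G418 were pretreated with compounds in DMSO plus […] (300 uM stock) for 30 min at 37C. cAMP was measured by HTRF (cAMP-d2 plus anti-cAMP antibody-K) after 30 min at room temperature.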
RXFP1 ag: RXFP1 (human) receptor agonism; Q9HBX9; HEK293T-RXFP1 cAMP TR-FRET, 30 min; response scale: percent of porcine relaxin response, buffer zero; Potency, µM (series often up to 57.5 µM), for inactives: top-dose activation, usual class: activators; 370,000 tested, 0.3% active; AID 2676; active = well fitted activation curve with a large enough effect; inconclusive = small, poorly fitted or top-dose-only effect; also: potency is read from the fitted curve at half-maximal effect; % is scaled to controls: 0 for no effect and ±100 for the full control effect; nearly all actives have a fitted effect of over 60% in size
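HEK293T cells stably expressing RXFP1 were pretreated with the PDE4 inhibitor Ro 20174, exposed to compounds for 30 min at 37C, lysed, and cAMP was read by TR-FRET. Data normalized to buffer (basal) and 29 nM porcine relaxin (100%).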
* marks the source's active call; other numbers are inactive results; i = inactive; ? = inconclusive; . = not tested or not shown; ! = not active in a repeat; [ ] = dose if it differs, or a comment. Compounds with a hit are over-represented: about 1.2% of the library has one in this group of screens.

SMILES | gsp antag | RXFP1 antag | Akt phos inh | gsp ag | RXFP1 ag
O=C1N=c2ccccc2=C1c1sc(Nc2ccc(O)cc2)nc1O | -6% | -81* | i | -6%[15.4 µM] | -2%
O=C(C1CC1)N1CCc2cc(Br)cc(S(=O)(=O)N3CCN(c4cccc(C(F)(F)F)c4)CC3)c21 | . | . | . | . | -3%
CCOc1cc(N2CCOCC2)c(OCC)cc1NC(=O)c1c(C)noc1C | 35µM* | -14 | i | -11% | 1%
COc1ccc(NC(=O)c2nc(S(=O)(=O)Cc3ccc(C)cc3)ncc2Cl)cc1 | . | -118* | . | . | 3%
Cc1ccc(Nc2ncnc3onc(C)c23)cc1Cl | . | -21 | . | . | 0%
CCCCCCCCCCCCOCCO | . | -8 | . | . | .
COc1ccc(CC(=O)Nc2cccc(-c3nnc(-c4ccc(C)cc4)o3)c2)cc1OC | ? | -23 | . | 13% | 1%
CC1C(c2ccc3c(c2)OCO3)c2cc3c(cc2OC1N1CCOCC1)OCO3 (stereo unspecified) | -3% | -73* | i | 1% | .
COc1ccc(C(=O)Nc2ccc(Nc3ccccc3)cc2)cc1[N+](=O)[O-] | 28µM* | 3 | i | -11% | -1%
Cc1ccc(CON=C2CCN(c3ncc(C(F)(F)F)cc3Cl)CC2)cc1 | -11% | -6 | -112%* | 5% | 1%
O=C(NNc1ccc([N+](=O)[O-])cc1)c1ccco1 | -4% | -2 | i | 3% | -2%
CCC(=O)c1ccc(N2CCN(C(=O)c3ccccc3F)CC2)c(F)c1 | -25% | -24 | i | 17%[15.4 µM] | -2%
C[C@H]1C[C@H]2[C@@H]3CCC4=CC(=O)C=C[C@]4(C)[C@@]3(Cl)[C@@H](O)C[C@]2(C)[C@@]1(O)C(=O)CO | -8% | -70* | i | . | 2%
COc1ccc(C(=O)NCCn2cc(SCC(=O)NCCc3ccc(OC)c(OC)c3)c3ccccc32)cc1 | . | . | . | . | 0%
Cc1ccc(CN2CCCn3nc(C(=O)NCc4ccc(N(C)C)cc4)cc3C2=O)cc1 | . | -1 | . | . | 2%
O=C(NCc1ccc(Cl)cc1)C1CCCN(c2cnccn2)C1 (stereo unspecified) | 9% | 9 | i | ? | 0%
O=C(NCc1cccc(Cl)c1)c1cnccn1 | 4% | 1 | -86%* | -19% | 0%
N#Cc1c2n(c3c(N)ncnc13)CCCCC2 | 12% | 4 | i | 46%[15.4 µM] | 18µM*
O=C(CCN1C(=O)/C(=C/c2ccccc2)SC1=S)NNC(=O)c1ccncc1 | 40µM* | -1 | i | -31% | -2%
CCc1ccc(CN2CCc3nc(Nc4ccccc4)ncc3C2)cc1 | . | -65* | . | . | 2%
Cc1cc(C)c2c(=O)cc(CSc3n[nH]c(C)n3)[nH]c2c1 | . | -9 | . | . | 3%
COc1ccc(/C=N/NC(=O)c2cc(-c3ccc(C)cc3C)nc3ccccc23)cc1COC(C)=O | -13% | -14 | -89%* | -16% | 1%
CC(C)(C)NC(=O)CSc1nncn1NCc1cccc2ccccc12 | 0% | -6 | -113%* | -2% | 0%
CCOc1ccccc1Cn1c(=O)sc2ccccc21 | ? | -87* | i | -3%[15.4 µM] | -1%
Cc1ccc(NC(=O)c2ccc3c(SCC(=O)O)c4c(nc3c2)CCCC4)c(Br)c1 | -22% | 19 | i | 13µM* | 11%
SMILES | gsp antag | RXFP1 antag | Akt phos inh | gsp ag | RXFP1 ag
Fc1cnc(N/N=C/c2ccc(-c3ccc(Br)cc3)o2)nc1N1CCOCC1 | 4% | -15 | i | 19% | 5%
COc1cccc(Cn2c(CNS(=O)(=O)c3ccc(C(C)(C)C)cc3)nc3cccnc32)c1 | . | -3 | . | . | 1%
C=CCn1c(Sc2nnc(C)s2)nc2c1c(=O)[nH]c(=O)n2C | 8% | 19 | -124%* | 13% | 2%
CC(=O)N1N=C(c2cccs2)CC1c1cc2cc(C)ccc2nc1Cl (stereo unspecified) | 50µM* | 2 | i | -37% | 7%
O=[N+]([O-])c1ccc2nc(-c3ccc(Cl)cc3)[nH]c2c1 | 35µM* | -30 | i | -5% | 0%
CCOc1ccc(/C=C/c2nc3ccccc3n2S(=O)(=O)c2cccc(Cl)c2)cc1 | . | -33 | . | . | 3%
Cc1ccc(NC(=O)c2sc3nc(N4CCOCC4)c4c(c3c2N)CCCC4)cc1 | . | 3 | i | ? | .
COC(=O)[C@@H]1[C@@H](C#N)C2(c3ccccc3-c3ccccc32)N(c2ccc(Cl)cc2)N1C#N | 9% | -73* | i | 20%[15.4 µM] | 0%
CC1C/C(=C/c2ccccn2)C(=O)/C(=C/c2ccccn2)C1 (stereo unspecified) | -18% | -75* | i | 0%[15.4 µM] | 0%
COc1ccc(N(C)C(=O)c2ccc3c(Cl)c4c(nc3c2)CCCC4)c(OC)c1 | ? | -96* | i | -20% | 2%
CCc1ccccc1NC(=O)Nc1ccc2c(c1)N(CC)C(=O)c1ccccc1S2 | . | -11 | . | . | ?
CC(C)Oc1ccc(CNC(=O)C2CCN(C(=O)N3CCOc4ccc(Cl)cc43)CC2)cc1 | . | -30 | . | . | 0%
Cc1ccccc1CS(=O)(=O)c1nnc([C@H](CC(C)C)NC(=O)OC(C)(C)C)o1 | 14% | -26 | i | 2% | 0%
O=[N+]([O-])c1cccc(NC2=NCCC2)c1 | 19% | -64* | i | 0%[15.4 µM] | 1%
COC(=O)C(O)(CC(=O)Nc1ccccc1OC)C(F)(F)F (stereo unspecified) | -5% | -9 | -99%* | -57% | 3%
O=C(c1ccccc1)N1CCc2cc(CNS(=O)(=O)c3ccccc3Cl)ccc21 | . | 4 | . | . | 5%
COc1cccc(OC)c1C(=O)NC(=S)Nc1ccc2c(c1)Cc1ccccc1-2 | 7% | -1 | -115%* | -11% | 16%
CC(C)(C)OC(=O)CNC(=O)c1[nH]cnc1C(=O)NCCCCCN | 14% | . | i | -190% | 1%
Cc1cc(C)c(S(=O)(=O)N2CCCOC2CNC(=O)C(=O)NCc2ccccn2)c(C)c1 (stereo unspecified) | 11µM* | -11 | i | 24%[15.4 µM] | 1%
Cc1ccc(NC(=O)c2ccc3c(c2)N(CC(=O)N2CCCCC2)C(=O)C(C)(C)O3)cc1 | -14% | -22 | -121%* | 4% | 0%
CC(C)(C)C1CCc2onc(C(=O)Nc3sc4c(c3C#N)CCCC4)c2C1 (stereo unspecified) | . | -2 | . | . | 3%
CCOC(=O)N1CCN(c2ccc(C(=O)c3ccccc3)cc2F)CC1 | 32µM* | -5 | i | -16% | 1%
CC(=O)c1cccc(NC(=O)c2nc3ccccc3nc2N2CCCCC2)c1 | . | -11 | . | . | 2%
Cc1ccccc1N(C(=O)c1snc(C(N)=O)c1N)C(C(=O)NCC1CCCO1)c1ccc(N(C)C)cc1 (stereo unspecified) | -16% | -5 | i | -22%[15.4 µM] | 25%
